Screens as filed in PubChem BioAssay.
Neddylation inh: cullin neddylation inhibition. P61081+Q13564. TR-FRET cullin neddylation, biochemical. inhibition, % at 25 µM. 360,000 compounds, 0.58% hits; in the data active = inhibition above about 36%
Target sequence (P61081 whole entry, looked up): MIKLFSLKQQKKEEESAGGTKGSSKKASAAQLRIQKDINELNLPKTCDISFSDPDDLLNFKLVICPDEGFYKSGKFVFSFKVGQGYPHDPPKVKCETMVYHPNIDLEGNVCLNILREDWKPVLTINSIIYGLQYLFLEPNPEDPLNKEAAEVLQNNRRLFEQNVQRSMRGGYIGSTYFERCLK
Target sequence (Q13564 whole entry, looked up): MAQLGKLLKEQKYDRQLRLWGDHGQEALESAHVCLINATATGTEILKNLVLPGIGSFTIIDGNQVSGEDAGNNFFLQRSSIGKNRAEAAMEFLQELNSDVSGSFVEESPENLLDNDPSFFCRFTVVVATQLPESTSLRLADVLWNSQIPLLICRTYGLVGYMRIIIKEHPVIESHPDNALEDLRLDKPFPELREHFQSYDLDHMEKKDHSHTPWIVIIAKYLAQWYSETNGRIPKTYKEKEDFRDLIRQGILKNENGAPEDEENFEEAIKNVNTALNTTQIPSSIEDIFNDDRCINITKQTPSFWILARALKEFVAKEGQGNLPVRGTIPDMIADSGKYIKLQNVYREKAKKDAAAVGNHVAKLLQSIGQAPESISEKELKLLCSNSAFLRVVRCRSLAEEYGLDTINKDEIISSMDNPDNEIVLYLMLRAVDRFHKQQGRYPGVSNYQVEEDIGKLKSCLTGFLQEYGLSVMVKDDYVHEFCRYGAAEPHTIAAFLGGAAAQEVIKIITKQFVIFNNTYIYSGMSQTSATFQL
NPR2 activator: GC-B (human) receptor activation | 370,000 compounds, 0.11% hits | HEK293-GC-B cells, CNP EC30, cGMP TR-FRET; 0% at EC30 CNP, 100% saturating CNP | P20594 | activation, % at 10 µM | AID 1920062;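 active = activation at 10 µM reaching about 35% in either raw or pattern-adjusted values, limit read from the data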
NadD inh: inhibitors of Staphylococcus aureus NadD; purified NadD enzyme, colorimetric absorbance read-out; inhibition, % at 20 µM; 360,000 compounds, 0.78% hits; AID 602399; in the data active = inhibition above about 26%
NPR1 activator: GC-A (human) enzyme activation; P16066; HEK293 GC-A cells, cGMP TR-FRET, EC30 ANP; 0% at EC30 ANP, 100% saturating ANP; activation, % at 10 µM; 370,000 compounds, 0.14% hits; AID 1671463; in the data active = activation above about 40%
NadD inh conf: confirmation of Staphylococcus aureus NadD inhibitors; inhibition, % at 20 µM; purified S. aureus NadD, colorimetric enzyme assay; shares compounds with NadD inh; 2,000 compounds, 13% hits; in the data active = inhibition mostly above about 42%, no sharp cut-off; inactive = mostly below about 42%
Numbers without * were called inactive. Sampled rows, rich in hits. Any-hit rate of the full collection: about 1.5%.

`COc1cccc(C(=O)Nc2sc3c(c2C(=O)O)CCCC3)c1` gave Neddylation inh 31, NPR2 activator -3, NadD inh -2 and NPR1 activator -1.
Screening CCc1nnc(NS(=O)(=O)c2ccc(N/C=C\C(=O)c3ccc4ccccc4c3)cc2)s1 returned Neddylation inh 17, NPR2 activator -2, NadD inh 30*, NPR1 activator -10 and NadD inh conf 50*.
O=[N+]([O-])c1ccc(Nc2nc(N/N=C\c3ccc4c(c3)OCO4)nc(N3CCCCC3)n2)cc1 was read as Neddylation inh 5, NPR2 activator 5, NadD inh 45*, NPR1 activator -2 and NadD inh conf 20.
CCOc1ccc(CCN2C(=O)C(=O)N([C@@H](Cc3ccccc3)CN3CCC[C@H]3CN3C(=O)C(=O)NC[C@@H]3Cc3ccccc3)C[C@@H]2Cc2ccc(O)cc2)cc1 was read as Neddylation inh 11, NPR2 activator 1, NadD inh 71*, NPR1 activator 1 and NadD inh conf 41.
Screening O=C(Nc1ccc(Cl)c(Cl)c1)Nc1ccc([N+](=O)[O-])cn1 returned Neddylation inh 2, NPR2 activator 0, NadD inh 34*, NPR1 activator 9 and NadD inh conf 6.
For O=[N+]([O-])c1ccc(/C=N/Nc2nc(N3CCCCCC3)nc(N3CCCCCC3)n2)o1 the results were Neddylation inh 10, NPR2 activator -4, NadD inh 65*, NPR1 activator -10 and NadD inh conf 18.
`O=C1/C(=C/c2ccccn2)SC(=S)N1c1ccc(O)cc1` gave Neddylation inh -22, NPR2 activator -6, NadD inh 0 and NPR1 activator -5.
Screening C#CCNC(=O)C[C@@H]1C[C@]2(C(=O)OCC)CCC3=C2N(CCC3)C1=O returned NPR2 activator 1 and NPR1 activator -1.
Screening CC1(C(=O)N2CC3(CC(c4cccc(NC(=O)COc5ccc(Cl)cc5)c4)=NO3)C[C@@H]2C(N)=O)CC1 (some centres not stated) returned Neddylation inh -7, NPR2 activator 3, NadD inh 4 and NPR1 activator 1.
For COc1ccc(C(=O)Nc2cccc(-c3cc4ccccc4oc3=O)c2)cc1[N+](=O)[O-] the results were Neddylation inh 6, NPR2 activator 3, NadD inh 35*, NPR1 activator 1 and NadD inh conf 10.
`O=C(O)c1cccc(-n2cccc2/C=C2/NC(=O)N(c3ccc(Cl)cc3)C2=O)c1` gave Neddylation inh -8, NPR2 activator -1, NadD inh 43*, NPR1 activator -25 and NadD inh conf 61*.
Screening Cc1c(C(=O)OC/C(O)=C(\C#N)c2nc3ccccc3[nH]2)oc2ccccc12 returned Neddylation inh 15, NPR2 activator 2, NadD inh 10 and NPR1 activator -2.
CCNC(=S)NNC(=O)c1cc(-c2ccc(OCC)cc2)nc2ccccc12 was read as Neddylation inh 36, NPR2 activator 8, NadD inh 2 and NPR1 activator 5.
Cc1cc(NS(=O)(=O)c2ccc(NC(=O)/C=C/c3ccc(Br)cc3)cc2)no1 was read as Neddylation inh -16, NPR2 activator 1, NadD inh 2 and NPR1 activator 2.
For O=c1[nH]c(C2CCN(S(=O)(=O)c3ccc4c(c3)OCCO4)CC2)nc2c1nnn2Cc1c(F)cccc1Cl the results were Neddylation inh -1, NPR2 activator -4, NadD inh 33*, NPR1 activator 11 and NadD inh conf 30.
For CC(C)CC(NC(=O)OCc1ccccc1)C(=O)NCC(=O)NCC(=O)OCc1ccccc1 (configuration not stated) the results were NPR2 activator 0 and NPR1 activator 1.
For Cc1ccc(C(=O)OCC(=O)Nc2sc3c(c2C#N)CCCCC3)cc1NC(=O)c1ccco1 the results were Neddylation inh 5, NPR2 activator -3, NadD inh 36*, NPR1 activator -2 and NadD inh conf 12.
For COC(=O)N/N=C/c1ccc(-c2cc(Cl)cc(Cl)c2)o1 the results were Neddylation inh 7, NPR2 activator -13, NadD inh -9 and NPR1 activator -12.
For CCN=C1NC(c2ccc(C(F)(F)F)cc2)C(C(=O)OC)=C(C)N1Cc1ccccc1C(F)(F)F (configuration not stated) the results were NPR2 activator -8 and NPR1 activator -12.
`COc1ccc(C(=O)CSc2nnc(-c3cccs3)o2)cc1OC` gave NPR2 activator 7 and NPR1 activator 0.
`COc1ccc2[nH]c3c(c2c1)CCN[C@]31C(=O)N(Cc2cn(Cc3ccccc3)nn2)c2ccccc21` gave NPR2 activator -1 and NPR1 activator -3.
CC(NC(=O)c1c(N)[nH]c(C(=O)c2ccccc2)c1-c1ccccc1Br)c1cccc2ccccc12 (configuration not stated) was read as Neddylation inh 12, NPR2 activator -9, NadD inh 35*, NPR1 activator -14 and NadD inh conf 37.
For O=C(N/N=C/c1ccc(N2CCOCC2)cc1)c1ccc(NS(=O)(=O)c2cccs2)cc1 the results were NPR2 activator 8, NadD inh -2 and NPR1 activator 1.
`CCOC(=O)c1c(NC(=O)CSc2nc3cc(Cl)ccc3c(=O)n2Cc2ccco2)sc(C(=O)N(C)C)c1C` gave Neddylation inh -59, NPR2 activator 6, NadD inh 39*, NPR1 activator 7 and NadD inh conf 8.
Screening O=C(NCc1ccccc1)c1ccc2nc(-c3ccco3)c(-c3ccco3)nc2c1 returned Neddylation inh -25, NPR2 activator -6, NadD inh 45*, NPR1 activator -15 and NadD inh conf 7.
Cc1nn(-c2ccc(Cl)cc2)c(Cl)c1/C=N/NC(=O)c1ccc(NS(=O)(=O)c2cccs2)cc1 was read as Neddylation inh 9, NPR2 activator 0, NadD inh 41*, NPR1 activator 3 and NadD inh conf 63*.
Screening O=C(NCCC1=CCCCC1)C1CCN(S(=O)(=O)c2ccccc2[N+](=O)[O-])CC1 returned NPR2 activator -10 and NPR1 activator 3.
`CCCOc1ccc(C(=O)NNC(=S)NC(=O)c2cc(-c3ccc(Cl)cc3)nc3ccccc23)cc1` gave Neddylation inh -1, NPR2 activator 3, NadD inh 79*, NPR1 activator -5 and NadD inh conf 14.
O=C(CCc1ccccc1)NCCSc1ccccc1 was read as Neddylation inh -4, NPR2 activator 1, NadD inh -8 and NPR1 activator -4.
Screening Cc1nn(-c2ccccc2)c(C)c1/C=N\N1CCN(Cc2ccccc2Cl)CC1 returned NPR2 activator -3 and NPR1 activator 1.
For COc1c(C(O)CC(C)C)ccc2c1C(=O)OCc1cc(C)cc(O)c1O2 (configuration not stated) the results were Neddylation inh 5, NPR2 activator 0, NadD inh 92*, NPR1 activator -2 and NadD inh conf -2.
`COC(=O)[C@]12C[C@H](CC(=O)NCc3cccc4ccccc34)C(=O)N(Cc3ccccc3)C1=C[C@H](C(C)C)O[C@@H]2C1CC1` gave NPR2 activator -2 and NPR1 activator -5.
For Cc1ccccc1NC(=O)OC1CC2CC1[C@H]1CCCCN1[C@H]2Cc1ccccc1 (some centres not stated) the results were NPR2 activator -6 and NPR1 activator -9.
